ADAM17 inh = ADAM17 inhibitors, primary screen, biochemical, QFRET; Disintegrin and metalloproteinase domain-containing protein 17 (Homo sapiens), P78536; recombinant ADAM17, EDANS/DABCYL FRET peptide cleavage; inhibition, % at 6.95 µM; hit rate 0.83% among 370,000; AID 720648, 2013;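 active = inhibition above the mean of compounds lying between control limits plus 3 SD, set per campaign, cut at about 8.5% in these data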;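 also: 0% = DMSO-only wells as the low control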
KLK7 zymogen act = proKLK7 zymogen activators, primary screen, biochemical, fluorescence intensity | purified proKLK7, EDANS-DABCYL substrate fluorescence; 100% is mature enzyme control, 0% vehicle | AID 652039, 2013 | hit rate 0.9% among 370,000 | activation, % at 7 µM;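 active = activation above the mean of all tested compounds plus 3 SD, computed per campaign excluding outliers beyond control limits, cut at about 13% in these data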
Target sequence (P49862 whole entry, looked up): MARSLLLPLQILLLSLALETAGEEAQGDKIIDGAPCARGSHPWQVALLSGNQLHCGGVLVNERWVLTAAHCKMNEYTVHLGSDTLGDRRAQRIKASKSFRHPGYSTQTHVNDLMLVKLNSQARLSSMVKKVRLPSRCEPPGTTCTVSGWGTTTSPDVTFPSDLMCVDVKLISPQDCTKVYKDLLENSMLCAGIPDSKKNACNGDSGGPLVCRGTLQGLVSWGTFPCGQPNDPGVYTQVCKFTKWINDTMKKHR
ADAM10 inh = human ADAM10 inhibitors, primary screen, biochemical, QFRET, HTS. Disintegrin and metalloproteinase domain-containing protein 10 (Homo sapiens), O14672. recombinant ADAM10, EDANS/DABCYL FRET peptide cleavage, 3 h. inhibition, % at 7 µM. hit rate 0.62% among 370,000. AID 720582, 2013;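 active = inhibition above a per-campaign cutoff equal to the mean of compounds falling between control-based bounds plus 3 SD, cut at about 20% in these data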;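 also: 0% = DMSO wells while the 100% control is not disclosed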
FGF22 binding = binders of human FGF22 protein, primary screen, FGF22 synaptogenesis inhibitor project, biophysical, thermal shift, single point; activity (Tm shift, normalised), % at 9.99 µM; recombinant FGF22 thermal shift, SYPRO orange fluorescence; percent of sucrose octasulfate shift, DMSO zero; hit rate 1.5% among 340,000;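 active = mean Tm shift, scaled 0 neutral to 100 positive control, at about 1.3% or above, every replicate too, limit read from the data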
Target sequence (Q9HCT0 whole entry, looked up): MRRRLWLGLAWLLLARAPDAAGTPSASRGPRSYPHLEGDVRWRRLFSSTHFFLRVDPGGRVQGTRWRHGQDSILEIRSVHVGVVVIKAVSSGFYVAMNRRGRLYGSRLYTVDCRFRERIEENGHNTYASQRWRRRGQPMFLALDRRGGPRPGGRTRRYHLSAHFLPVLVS
rRNA inh HTS = reduced GFP signal of wild-type E. coli, primary screen, bacterial rRNA inhibitor project, GFP/RFP fluorescence, OD600, single point; E. coli WT GFP vs humanized-ribosome RFP mutants, 24 h; hits give low values; DMSO median 0, no signal -100; GFP signal change (wild-type ribosome), % (no concentration beside the values); hit rate 1.6% among 350,000; AID 720706, 2013;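 active = significant combined selectivity score with lowered wild-type GFP, culture density cut under 30%, mutant RFP and density less affected; inactive = any of these conditions unmet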
Numbers without * were called inactive; i = inactive; x = no result given. This is a sample that favours compounds with a hit; in the whole collection about 3.8% have one here.

SMILES	ADAM17 inh	KLK7 zymogen act	ADAM10 inh	FGF22 binding	rRNA inh HTS
Nc1cc(Cl)nc(N/N=C/c2c(O)ccc3ccccc23)n1	-0.3	-5.4	-11.1	0.0	-20.0*
CN1CCN(C2CCN(Cc3ccc(O)c4ncccc34)CC2)CC1	1.4	0.0	4.3	43.7*	-28.6
COc1ccc(C(=O)Nc2nc3ccccc3s2)cc1	-2.2	0.5	1.1	0.7	-45.0
COc1ccccc1N(Cc1cc(=O)[nH]c2ccccc12)C(=O)c1cccc([N+](=O)[O-])c1	-2.5	0.2	-3.2	43.3*	-2.6
COc1ccc(/C=C/C(=O)NCCNC(=O)c2ccccc2)cc1OC	-18.8	1.2	-40.4	0.1	-22.0*
C[C@H](CO)N1C[C@H](C)[C@H](CN(C)C(=O)Nc2cccc3ccccc23)Oc2ccc(NS(=O)(=O)c3ccc(Cl)cc3)cc2CC1=O	x	x	x	-0.1	-3.0
C[C@@H]1CN([C@@H](C)CO)C(=O)c2cc(NC(=O)NC3CCCCC3)ccc2O[C@@H](C)CCCCO[C@@H]1CN(C)S(=O)(=O)c1ccc(F)cc1	x	x	x	-1.0	0.5
CCC1CCCCN1C(=O)CCc1nnc(C2CCCCC2)o1 (centres undefined)	1.8	0.2	2.8	43.0*	9.3
Cc1ccccc1NC(=O)/C(C#N)=C\c1cc(C)n(-c2ccc(C(=O)O)cc2)c1C	-5.8	0.4	-6.6	0.3	-22.9*
O=C(NC(=S)Nc1ccccc1N1CCOCC1)c1ccccc1F	4.6	0.2	0.8	0.1	-34.0*
O=C(COC(=O)Cn1nc(-c2ccccc2)oc1=O)Nc1ccc(F)cc1	-0.6	0.4	-6.8	0.2	11.6
O=C(NCc1ccco1)c1ccc(S(=O)(=O)N2CCCCCC2)cc1	-2.6	0.8	-7.1	-0.2	1.9
NC(=O)C1Cc2ccccc2CN1C(=O)c1cc(C2CC2)nn1-c1ccccc1 (centres undefined)	-3.5	-0.8	-13.8	-0.1	-20.6*
O=C(COc1ccc2ccc(=O)oc2c1)NC(Cc1ccc(Cl)cc1)C(=O)O (centres undefined)	-42.8	0.9	-167.9	0.2	x
O=C(NCc1ccco1)c1ccc(S(=O)(=O)N2CCCCC2)cc1	1.7	0.9	-3.3	43.6*	18.4
CN1c2ccc(-c3ccccc3)cc2[C@H]2[C@H](CCN2S(=O)(=O)c2ccccc2F)[C@@H]1CO	x	x	x	0.3	0.2
CCOC(=O)/C(C)=N/NC(=O)c1ccc([N+](=O)[O-])cc1	0.4	2.1	-0.7	44.0*	14.6
CCNC(=O)n1cc(-n2cncn2)c(-c2ccccc2)n1	-2.7	0.2	0.6	43.4*	6.8
Cc1ccc(C(C[N+](=O)[O-])c2c(N)n(C)c(=O)n(C)c2=O)cc1 (centres undefined)	-4.5	-0.2	-5.5	0.1	-24.4*
CC12CCC(CC1O)C2C(=O)O (centres undefined)	-3.8	-0.1	-0.5	43.5*	10.7
O=C(c1cccc(F)c1)N1CC[C@@H]2[C@H](CO)Nc3ccc(-c4cccc(F)c4)cc3[C@@H]21	x	x	x	x	-2.5
COc1ccc(/C=N/NC(=O)c2nc(Cl)c(Cl)c(N)c2Cl)cc1COc1ccc(F)cc1F	-5.5	-328.0	-1.7	x	x
COc1ccccc1/C=C/C(=O)Nc1nc(N)n(-c2ccccc2)n1	-9.8	-0.5	-23.5	0.1	-25.4*
CCOC(=O)c1sc2nc(CC(C)C)c3c(c2c1N)CCC3	-57.0	-11.6	-177.2	x	x
Cc1ccc2c(c1)-c1c(ssc1=S)C(C)(C)N2C(=O)CSC1=NCCS1	-3.3	0.7	3.0	0.5	-26.1*
SMILES	ADAM17 inh	KLK7 zymogen act	ADAM10 inh	FGF22 binding	rRNA inh HTS
CC1S/C(=N/N=C/c2ccco2)N(Cc2ccc(F)cc2)C1=O (centres undefined)	4.5	0.2	2.4	0.1	-10.3
C[C@@H]1CN([C@H](C)CO)C(=O)Cc2cc(NC(=O)C3CCCCC3)ccc2O[C@H]1CN(C)Cc1ccc(C(F)(F)F)cc1	x	x	x	0.0	-2.6
COc1ccc(NC(=O)Nc2ccc3c(c2)C(=O)N([C@@H](C)CO)C[C@@H](C)[C@@H](CN(C)S(C)(=O)=O)OCCCC[C@@H](C)O3)cc1	x	x	x	-0.4	-1.5
COc1ccc(NC(=O)C2C(c3ccccc3)C2(Cl)Cl)cc1 (centres undefined)	3.0	0.2	6.0	0.6	-39.1*
COc1ccccc1NC(=O)CNC(=O)c1ccccc1	0.0	-0.2	9.2	x	x
Cc1nonc1CN(C)C(=O)c1ccc(OC2CCN(Cc3ccccn3)CC2)cc1	0.2	0.1	3.8	44.0*	x
Cc1ccccc1C(=O)NNC(=O)Cc1cccc2ccccc12	-5.5	-0.1	-11.1	-0.1	-40.8*
C[C@@H]1CN([C@H](C)CO)C(=O)c2cc(NC(=O)Nc3ccc(C(F)(F)F)cc3)ccc2O[C@@H](C)CCCCO[C@H]1CN(C)C(=O)Nc1ccc(F)cc1	x	x	x	1.4*	-5.5
CCCCn1nc2cc(C(=O)NCc3ccccc3)ccc2c1OCC	-289.1	-3.2	i	-0.2	-22.8
CCCNC(=O)CCCCn1c(=S)[nH]c2c([nH]c3ccc(OC)cc32)c1=O	-1.8	0.3	2.1	42.9*	18.0
O=C1C(=O)N(CC(=O)N2CCCC2)c2ccccc21	-2.1	-0.1	7.7	43.0*	13.9
NC(=O)c1ncn([C@@H]2O[C@H](CNCc3ccccc3C#Cc3ccccc3)[C@@H](O)[C@H]2O)n1	-5.2	0.1	-16.6	0.0	9.4
Cc1ccccc1S(=O)(=O)NCC[C@H]1CC[C@H](NC(=O)C2CCCCC2)[C@@H](CO)O1	x	x	x	0.0	-3.3
COc1cc(C(c2c(C)[nH][nH]c2=O)c2c(C)[nH][nH]c2=O)ccc1OC(=O)c1cccc([N+](=O)[O-])c1	2.4	0.0	11.0	x	x
COCC#Cc1ccc2c(c1)O[C@@H](CN(C)C(=O)C1CC1)[C@H](C)CN([C@@H](C)CO)S2(=O)=O	x	x	x	0.0	2.9
CC(C)(C)C1CCC(C(=O)OCC(=O)N2CCOCC2)CC1 (centres undefined)	2.2	0.3	2.8	-0.1	10.8
CCOc1ccc2[nH]c3c(N4CCN(C(=O)c5ccco5)CC4)ncnc3c2c1	-111.6	-6.5	-459.2	0.0	-36.0*
C[C@@H]1CCCCO[C@H](CN(C)C(=O)Cc2ccccc2)[C@@H](C)CN([C@@H](C)CO)C(=O)c2cc(NC(=O)Nc3ccc4c(c3)OCO4)ccc2O1	x	x	x	-0.2	-1.5
CC(=O)N(CC1CCCO1)c1nnc(-c2cnccn2)s1 (centres undefined)	-13.7	2.4	-44.4	x	2.4
COc1cccc(NC(=O)CCNS(=O)(=O)c2cccc3nsnc23)c1	2.0	-0.4	13.2	43.8*	-8.3
Clc1ccc(NCc2cccnc2)cc1	-4.1	0.2	-7.4	0.1	-0.2
CC1=NNC(=O)C1CCC(=O)N/N=C(/C)c1ccc([N+](=O)[O-])cc1 (centres undefined)	1.9	-0.6	3.1	43.0*	-5.7
COCC(=O)Nc1ccc2c(c1)[C@@H]1C[C@@H](CC(=O)NCCc3ccccc3)O[C@@H](CO)[C@@H]1O2	x	x	x	-0.5	0.0

High-throughput results deposited in PubChem BioAssay by several laboratories.
